PINK1 modulator = changes PINK1 expression. Potency, µM (titrated, usually from 76.6 µM), inactives show at the highest dose activation (PINK1 increase), usual class: activators. PINK1 immunofluorescence, high-content cytometry, 24 h. 410,000 tested, 0.2% active; active means well fitted activation curve with a large enough effect; inconclusive means small, poorly fitted or top-dose-only effect; cell line not stated here; further: potency means the concentration at half of the fitted maximal effect; % of control where 0% means no effect; nearly all actives have a fitted effect of over 65% in size
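PINK1 protein, normally rapidly degraded, was detected by immunofluorescence after 24 hour compound treatment of a stable cell line. Titration data (5 concentrations) came from laser-scanning cytometry, with CCCP-treated wells as controls.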
PI4K2A block = PI4K2A (human) kinase inhibition | Q9BTU6 | purified PI4K2A, ADP-Glo luminescence, 1 h; hits give low values | activity change, negative = inhibition, % at 76.9 µM | 420,000 tested, 0.13% active; in the data active means activity change below about -50%; inconclusive means mostly about -30% to -49%;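 further: -100% = wells without enzyme as full effect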
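In this quantitative HTS, ADP production by PI4K2A was quantified luminescently after 1 h at ambient temperature; 100 microM adenosine served as plate-quality control.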
GLS inh = blocks human kidney-isoform glutaminase activity. 410,000 tested, 0.21% active. O94925. GLS enzymatic activity, qHTS titration. Potency, µM (top dose mostly 45.5 µM), inactives show top-dose activity change, negative = inhibition, hits mostly inhibitors; further: potency means the concentration at half of the fitted maximal effect; on the % scale 0 is the no-effect control and ±100 the full control effect
Target sequence (O94925 whole entry, looked up, canonical isoform): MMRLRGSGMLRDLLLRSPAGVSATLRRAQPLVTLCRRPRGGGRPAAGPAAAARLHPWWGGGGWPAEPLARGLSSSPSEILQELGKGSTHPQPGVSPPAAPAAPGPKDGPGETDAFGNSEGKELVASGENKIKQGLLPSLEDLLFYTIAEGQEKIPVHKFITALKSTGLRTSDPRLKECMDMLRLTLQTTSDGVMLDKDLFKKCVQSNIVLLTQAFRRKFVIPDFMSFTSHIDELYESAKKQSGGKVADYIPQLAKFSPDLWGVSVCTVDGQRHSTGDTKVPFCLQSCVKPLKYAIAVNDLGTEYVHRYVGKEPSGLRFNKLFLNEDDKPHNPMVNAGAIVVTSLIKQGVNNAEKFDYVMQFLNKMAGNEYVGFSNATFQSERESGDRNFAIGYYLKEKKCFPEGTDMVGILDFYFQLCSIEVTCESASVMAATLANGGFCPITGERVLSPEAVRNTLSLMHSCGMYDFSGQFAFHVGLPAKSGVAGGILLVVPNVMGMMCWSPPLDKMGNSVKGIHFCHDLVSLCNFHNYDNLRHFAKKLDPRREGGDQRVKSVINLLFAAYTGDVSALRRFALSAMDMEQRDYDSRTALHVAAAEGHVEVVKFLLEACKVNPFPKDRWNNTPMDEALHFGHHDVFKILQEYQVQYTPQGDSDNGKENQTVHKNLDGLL
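hKGA; 45 mM KH2PO4 pH 8.2 + 0.02% Tween-20; cpd via pin tool; 1 mM Gln soln; GluOx/HRP/Amplex Red; RT 30 min; fluor. t0 & final.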
PGK inhibitor = blocks T. brucei phosphoglycerate kinase. 380,000 tested, 0.043% active. PGK/GAPDH coupled, Kinase-Glo luminescence, 60 min. Potency, µM (titrated, usually from 57.5 µM), inactives show top-dose activity change, negative = inhibition, hits mostly inhibitors; further: potency means the concentration at half of the fitted maximal effect; on the % scale 0 is the no-effect control and ±100 the full control effect; nearly all actives have a fitted effect of over 60% in size
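Recombinant glycosomal PGK reaction used 1,3-bisphosphoglycerate generated in-well by GAPDH (100nM final) in 100mM TEA pH 7.6, 5mM MgCl2, 0.01% Tween-20. After 60 minutes at room temperature, ATP was read by Kinase-Glo Plus luminescence end-point.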
CCT chaperon mod = modulators of cytosolic chaperonin (CCT/TRiC) activity. purified chaperonin ATPase assay, HTRF ADP detection, 30 min. activity change, % (no concentration beside the values), hits read low. 360,000 tested, 0.3% active. AID 651819; in the data active means activity change below about -30%; further: on the % scale 0 is the no-effect control and ±100 the full control effect
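First, chaperonin was dispensed at 40 nM or 20 nM final depending on batch activity. Next, compounds were pinned at 76 uM and ATP added at 10 uM. After 30 min at 37 °C, ADP detection reagents ran 30 min at ambient temperature.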
The depositor's hits bear a star; i = inactive; ? = inconclusive; · = not tested or not shown; ! = not confirmed by another sample; [ ] = dose if it differs, or a comment. An excerpt weighted towards active compounds, which were near 0.78% of everything screened. Unless noted, the call rests on the fitted dose curve; in most records, active means well fitted curve in the direction sought with a large enough effect; inconclusive means small, poorly fitted or top-dose-only effect, or another doubt; inactive means no such curve, though single readings can be large; an effect the other way counts as inactive or inconclusive.

SMILES	PINK1 modulator	PI4K2A block	GLS inh	PGK inhibitor	CCT chaperon mod
CCN(CC)c1ccc(N)cc1	14µM*	0	14%	-11%	-1
C(=N\Nc1nc2ccccc2[nH]1)/c1c[nH]c2ccccc12	2%	-1	13µM*	-12%	-1
N#CCC(=O)Nc1ccc(C(=O)NNC(=S)NC2CCCCC2)cc1	0%	-2	18µM*	-8%	-3
CC(OC(=O)CNC(=O)c1ccc(Cl)c([N+](=O)[O-])c1)C(=O)NC1CCCCC1C (centres undefined)	0%	18	1%	7%	-2
COC(=O)[C@@]1(Cc2ccccc2)[C@H]2C(=O)N(C)C(=O)[C@H]2[C@H]2CN=C(SCc3ccc(C)cc3)N21	0%	-3	2%	-12%	-60*
Cc1cc(Cl)ccc1OCC(=O)N1CCOc2ccc(CN3C[C@@H](C)O[C@@H](C)C3)cc2C1	-1%	·	·	·	·
Cc1ccc2[nH]nc(C(=O)N3CCOc4ccc(CN5CCc6sccc6C5)cc4C3)c2c1	4%	·	·	·	·
Cc1oc(-c2ccccc2NC(=O)c2cccnc2)nc1CNC(=O)C1CCCCCN1C (centres undefined)	1%	·	·	·	·
CN(C)c1cc(NC(=O)CNC(C)(C)C)c(O)c2c1C[C@@H]1C[C@H]3[C@H](N(C)C)C(=O)C(C(N)=O)=C(O)[C@@]3(O)C(=O)C1=C2O	·	-8	6.3µM*	·	·
CCNC(=O)C1CC(=O)N(c2ccc(OCC)cc2)C1 (centres undefined)	-1%	3	-1%	2%	1
COC(=O)[C@@H]1CCCN1C(=O)c1cnn(-c2nccc(-c3cc(C)sc3C)n2)c1C1CC1	-1%	·	·	·	·
C/C=C(/C(=C/C)c1ccc(OC(C)=O)cc1)c1ccc(OC(C)=O)cc1	·	-1	·	·	·
CC(C)(C)c1ccc(NC(=O)c2ccccc2)c([N+](=O)[O-])c1	6%	-7	9%	i	-41*
COC(=O)c1c(OCC2CCCN(C)C2)cc(=O)n2c1CCN(Cc1ccc(OC)c(O)c1)CC2 (centres undefined)	0%	·	·	·	·
Cc1nc2cc(NC(=O)[C@@H]3C[C@@H](Sc4ccccn4)CN3Cc3cccc(Cl)c3)ccc2s1	0%	·	·	·	·
Cc1ccn(CCC(=O)NCC2Cc3cc(Cl)cc(-c4ccc5[nH]ccc5c4)c3O2)n1 (centres undefined)	3%	·	·	·	·
Cc1ccc(-n2sc3ccccc3c2=O)cc1S(=O)(=O)N1CCCCC1	2%	?	6.3µM*	i	-3
CCN(CC)S(=O)(=O)c1ccc(C(=O)NC(=S)N2CCN(c3ccccc3O)CC2)cc1	-1%	-2	0%	2%	-52*
CO/N=C(/C(=O)N[C@@H]1C(=O)N2C(C(=O)O)=C(CSc3cnns3)CS[C@H]12)c1csc(N)n1	·	·	32µM*	·	·
Cc1ccccc1-c1nc2c(=O)n(C)c(=O)nc-2n(C)n1	0%	·	·	·	·
Cc1ccccc1OCCNc1ccc(C(F)(F)F)cc1[N+](=O)[O-]	3%	0	-18%	i	-53*
C=CCn1c2ccccc2c2nnc(SCC(=O)O)nc21	0%	-7	12%	8%	-43*
CCCCC(=O)O[C@]1(C(=O)CO)[C@@H](C)C[C@H]2[C@@H]3CCC4=CC(=O)C=C[C@]4(C)[C@@]3(F)[C@@H](O)C[C@@]21C	·	-2	·	·	·
CC1(C)CC(=Cc2cc(O)ccc2[N+](=O)[O-])C(=O)c2ccccc21	20µM*	2	1%	-2%	1
O=C(O)C1Sc2[nH]c(=O)sc2C2c3cc(Br)ccc3OC(=O)C12 (centres undefined)	3%	-7	10µM*	6%	0
SMILES	PINK1 modulator	PI4K2A block	GLS inh	PGK inhibitor	CCT chaperon mod
Cc1ccc(C(=O)N2CCOc3ccc(CN4CCN(Cc5ccccn5)CC4)cc3C2)cc1	0%	·	·	·	·
COc1ccc(O)c(CN2CCC3(CC2)c2ccccc2[C@@H](NC(=O)c2cccc(F)c2)[C@@H]3OC)c1	0%	·	·	·	·
O=C(CCCl)NCc1ccccc1	·	3	·	·	·
CCOc1cc(C)nc(N2CCCC(C(=O)NCc3ccccc3F)C2)n1 (centres undefined)	-3%[38.3 µM]	0	17%	·	-41*
Cc1oc(-c2ccccc2NC(=O)C2CCC2)nc1CNC(=O)c1ccccn1	2%	·	·	·	·
O=C(NCc1nnc2n1CCN(Cc1cc3c(cc1Cl)OCO3)CC2)C1CCOC1 (centres undefined)	0%	·	·	·	·

From PubChem
